Where “and” joins values, the source holds several entries; their conditions need not be identical. Equal entries are not always repeated. About 79,000 compounds went through this panel and 15% of them were active in at least one assay; those are over-represented in the sample as a whole. The source holds several records for some structures; these can differ, active in one and inactive in another. Calls of active or inactive are those of the source. No stated cut-off is given here; in the data, active means growth inhibition above about 70%; inactive means the rest.
Tests used:
[1] = NCI Yeast Anticancer Drug Screen. Data for the rad50 strain (AID 155);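 further: 0% = growth of vehicle-only cultures of the same strain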; settings: S. cerevisiae rad50 strain growth inhibition, stronger effect = higher value
Method in brief: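 Cells are treated with compound, grown, and their growth is then scored against vehicle-only cultures of the same repair-deficient yeast strain.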

[2] = NCI Yeast Anticancer Drug Screen. Data for the mec2-1 strain (AID 157); settings: S. cerevisiae mec2-1 strain, stronger effect = higher value
Method in brief: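 mec2-1 yeast strain, carrying an alteration in DNA damage repair or cell cycle control, was exposed to compounds; growth inhibition was measured relative to vehicle-treated controls.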

[3] = NCI Yeast Anticancer Drug Screen. Data for the sgs1 mgt1 strain (AID 161);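 further: 0% = growth of cultures given vehicle only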; settings: S. cerevisiae sgs1 mgt1 strain, stronger effect = higher value
Method in brief: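 This yeast growth screen uses a strain with defined DNA-repair lesions; compound-treated growth is compared with vehicle-treated growth.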

[4] = NCI Yeast Anticancer Drug Screen. Data for the cln2 rad14 strain (AID 165);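 further: 0% = growth equal to vehicle treated cultures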; settings: S. cerevisiae cln2 rad14 strain, stronger effect = higher value
Method in brief: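 Yeast carrying cln2 and rad14 alterations (cell cycle control and DNA damage repair) were exposed to compounds. Growth inhibition was measured against vehicle-treated controls.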

[5] = NCI Yeast Anticancer Drug Screen. Data for the bub3 strain (AID 167); settings: S. cerevisiae bub3 mutant strain, stronger effect = higher value
Method in brief: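 Part of a panel of yeast mutants defective in DNA damage repair or cell cycle regulation. Each strain is grown with compound, and inhibition is calculated relative to solvent-treated cultures.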

[6] = NCI Yeast Anticancer Drug Screen. Data for the mlh1 rad18 strain (AID 175); settings: S. cerevisiae mlh1 rad18 strain growth inhibition, stronger effect = higher value
Method in brief: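 Growth inhibition of the yeast strain was measured after compound exposure and expressed relative to vehicle-treated controls. The strain carries defined defects in DNA damage repair.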

[7] = at 5.0 µM (retest, dose inferred, filed as 0.5)
[8] = at 50.0 µM (retest, dose inferred, filed as 5.0)

Structure (SMILES)	growth inhibition [1, 7]	growth inhibition [1, 8]	growth inhibition ([1]; at 50.0 µM)	growth inhibition [2, 7]	growth inhibition [2, 8]	growth inhibition ([2]; at 50.0 µM)	growth inhibition [3, 7]	growth inhibition [3, 8]	growth inhibition ([3]; at 50.0 µM)	growth inhibition [4, 7]	growth inhibition [4, 8]	growth inhibition ([4]; at 50.0 µM)	growth inhibition [5, 7]	growth inhibition [5, 8]	growth inhibition ([5]; at 50.0 µM)	growth inhibition [6, 7]	growth inhibition [6, 8]	growth inhibition ([6]; at 50.0 µM)
CC(=O)c1ccc2ccc3ccc(O)cc3c2c1	1% (inactive)	97% (active)	88.5% (active)	11% (inactive)	97% (active)	80.5% (active)	2% (inactive)	96% (active)	82.2% (active)	-5% (inactive)	97% (active)	72.8% (active)	-27% (inactive)	98% (active)	90.2% (active)	6% (inactive)	97% (active)	89.2% (active)
CCN(CC)CCC(=O)/C=C/c1ccccc1	31% (inactive)	95% (active)	99.3% (active) and 29.2% (inactive)	27% (inactive)	100% (active)	99.6% (active) and 56.1% (inactive)	60% (inactive)	100% (active)	99.5% (active) and 28.6% (inactive)	42% (inactive)	97% (active)	99.3% (active) and 6.75% (inactive)	58% (inactive)	99% (active)	99.5% (active) and 49.5% (inactive)	32% (inactive)	99% (active)	99.3% (active) and 36% (inactive)
Cc1ccc(CC(=O)c2c(C)[nH]c3ccccc23)cc1C	10% (inactive)	11% (inactive)	95.7% (active)	7% (inactive)	24% (inactive)	96.2% (active)	11% (inactive)	11% (inactive)	98.5% (active)	40% (inactive)	44% (inactive)	93.5% (active)	0% (inactive)	4% (inactive)	92.5% (active)	20% (inactive)	8% (inactive)	97% (active)
O=C(O)CSCc1ccc(Cl)cc1	-2% (inactive)	1% (inactive)	3.7% (inactive)	2% (inactive)	-3% (inactive)	-32.9% (inactive)	2% (inactive)	1% (inactive)	-9.3% (inactive)	0% (inactive)	-7% (inactive)	29.3% (inactive)	2% (inactive)	4% (inactive)	6.1% (inactive)	-1% (inactive)	-3% (inactive)	-6.45% (inactive)
O=C1COC(=O)/C1=C/c1ccc2c(c1)OCO2	12% (inactive) and 15% (inactive)	78% (active) and 86% (active)	76.6% (active) and 77.4% (active)	16% (inactive) and 26% (inactive)	84% (active) and 90% (active)	64.1% (inactive) and 84.5% (active)	18% (inactive)	69% (inactive) and 93% (active)	78.5% (active) and 86.4% (active)	4% (inactive) and 15% (inactive)	71% (active) and 61% (inactive)	56% (inactive) and 54.6% (inactive)	2% (inactive) and 4% (inactive)	82% (active) and 89% (active)	65.5% (inactive) and 88% (active)	9% (inactive) and 14% (inactive)	81% (active)	93.2% (active) and 95.1% (active)
NC(=O)N/N=C/c1ccc([N+](=O)[O-])o1	2% (inactive)	73% (active)	32% (inactive) and 46.6% (inactive)	2% (inactive)	26% (inactive)	13.8% (inactive) and 8.3% (inactive)	4% (inactive)	34% (inactive)	56.4% (inactive) and 48% (inactive)	0% (inactive)	16% (inactive)	10.1% (inactive) and 26.1% (inactive)	-3% (inactive)	22% (inactive)	10.6% (inactive) and 51.8% (inactive)	5% (inactive)	50% (inactive)	47.3% (inactive) and 71.3% (active)
Cc1nc2c(Br)cc(Br)cc2c(=O)n1-c1ccccc1NC1OC(CO)C(O)C(O)C1O (stereo unspecified)	9% (inactive)	41% (inactive)	-11.9% (inactive) and 65.8% (inactive)	5% (inactive)	32% (inactive)	-33.6% (inactive) and 17.9% (inactive)	7% (inactive)	25% (inactive)	-5.65% (inactive) and 47.2% (inactive)	11% (inactive)	75% (active)	-54.8% (inactive) and 64.5% (inactive)	7% (inactive)	56% (inactive)	-31.3% (inactive) and 74.8% (active)	-25% (inactive)	67% (inactive)	-35.1% (inactive) and 75% (active)
